Records with an inconclusive call do not appear. Calls of active or inactive are those of the source. The call rests on the fitted dose curve; in most records, active means well fitted curve in the direction sought with a large enough effect; inconclusive means small, poorly fitted or top-dose-only effect, or another doubt; inactive means no such curve, though single readings can be large; an effect the other way counts as inactive or inconclusive.
Experiments:
[1] = biological target: Rap guanine nucleotide exchange factor 3 (Homo sapiens) (UniProt O95398); test: Confirmatory qHTS for agonist of cAMP-regulated guanine nucleotide exchange factor 3 (EPAC1) (AID 1645881);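 further: EPAC1 catalysed release of BODIPY-GDP from Rap1B seen as fluorescence loss; 100% = effect of cAMP agonist control; nearly all actives have a fitted effect of over 75% in size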
[2] = biological target: Rap guanine nucleotide exchange factor 4 (Homo sapiens) (UniProt Q8WZA2); test: Confirmatory qHTS for agonist of cAMP-regulated guanine nucleotide exchange factor 4 (EPAC2) (AID 1645884);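 further: nucleotide exchange releases bodipy-GDP from Rap1 and this lowers its fluorescence; on the % scale 0 is the no-effect control and ±100 the full control effect; nearly all actives have a fitted effect of over 65% in size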
[3] = biological target: Rap guanine nucleotide exchange factor 4 (Homo sapiens) (UniProt Q8WZA2); test: Confirmatory qHTS for antagonist of cAMP-regulated guanine nucleotide exchange factor 4 (EPAC2) (AID 1645885); further: nearly all actives have a fitted effect of over 25% in size; further: potency means the concentration at half of the fitted maximal effect; on activity change, negative = inhibition: on the % scale 0 is the no-effect control and ±100 the full control effect
[4] = biological target: Rap guanine nucleotide exchange factor 3 (Homo sapiens) (UniProt O95398); test: Counterscreen qHTS for antagonist of cAMP-regulated guanine nucleotide exchange factor 3 (EPAC1) (AID 1645888);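 further: fluorescence loss as bound BODIPY-GDP is released from Rap1B; % of control where 0% means no effect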
In short: (§1)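 Rap1B–BODIPY-GDP (250 nM) with 50 uM GDP; compounds pin-transferred to 9.74 nM–152 uM final (activator) or from 7.32 nM upwards (inhibitor). Fluorescence Ex/Em 480/540 nm read at 5 and 30 min, then after adding cAMP or buffer, at room temperature.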

[5] = biological target: Rap guanine nucleotide exchange factor 3 (Homo sapiens) (UniProt O95398); test: Counterscreen qHTS for agonist of cAMP-regulated guanine nucleotide exchange factor 3 (EPAC1) (AID 1645889); further: nearly all actives have a fitted effect of over 40% in size; further: potency means the concentration at half of the fitted maximal effect; on activation: % of control where 0% means no effect
In short: as §1

Rap guanine nucleotide exchange factor 3 (Homo sapiens), sequence (O95398 whole entry, looked up): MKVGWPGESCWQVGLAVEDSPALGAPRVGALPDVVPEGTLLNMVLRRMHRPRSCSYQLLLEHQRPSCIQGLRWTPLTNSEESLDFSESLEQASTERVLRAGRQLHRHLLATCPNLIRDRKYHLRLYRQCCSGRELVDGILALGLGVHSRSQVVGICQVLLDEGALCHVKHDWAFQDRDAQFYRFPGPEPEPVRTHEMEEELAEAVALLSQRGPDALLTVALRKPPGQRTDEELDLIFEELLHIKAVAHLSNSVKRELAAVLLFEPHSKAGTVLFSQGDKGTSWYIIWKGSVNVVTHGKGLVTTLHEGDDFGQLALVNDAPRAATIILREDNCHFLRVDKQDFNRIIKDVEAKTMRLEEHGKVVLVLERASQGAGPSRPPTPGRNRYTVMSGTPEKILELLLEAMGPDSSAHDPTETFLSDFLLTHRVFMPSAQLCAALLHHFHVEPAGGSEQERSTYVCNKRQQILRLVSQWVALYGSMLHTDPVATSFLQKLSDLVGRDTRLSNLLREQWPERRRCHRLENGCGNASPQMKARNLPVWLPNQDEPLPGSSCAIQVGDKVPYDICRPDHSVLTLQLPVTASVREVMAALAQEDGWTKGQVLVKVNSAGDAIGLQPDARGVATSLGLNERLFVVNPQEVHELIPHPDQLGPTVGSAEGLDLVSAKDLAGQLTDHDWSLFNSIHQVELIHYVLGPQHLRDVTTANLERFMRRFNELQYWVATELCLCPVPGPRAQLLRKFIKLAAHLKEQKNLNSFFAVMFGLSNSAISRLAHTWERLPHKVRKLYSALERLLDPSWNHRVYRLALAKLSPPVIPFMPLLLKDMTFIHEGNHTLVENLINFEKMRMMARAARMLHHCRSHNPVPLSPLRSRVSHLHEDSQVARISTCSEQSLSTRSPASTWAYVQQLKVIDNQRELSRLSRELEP
Rap guanine nucleotide exchange factor 4 (Homo sapiens), sequence (Q8WZA2 whole entry, looked up): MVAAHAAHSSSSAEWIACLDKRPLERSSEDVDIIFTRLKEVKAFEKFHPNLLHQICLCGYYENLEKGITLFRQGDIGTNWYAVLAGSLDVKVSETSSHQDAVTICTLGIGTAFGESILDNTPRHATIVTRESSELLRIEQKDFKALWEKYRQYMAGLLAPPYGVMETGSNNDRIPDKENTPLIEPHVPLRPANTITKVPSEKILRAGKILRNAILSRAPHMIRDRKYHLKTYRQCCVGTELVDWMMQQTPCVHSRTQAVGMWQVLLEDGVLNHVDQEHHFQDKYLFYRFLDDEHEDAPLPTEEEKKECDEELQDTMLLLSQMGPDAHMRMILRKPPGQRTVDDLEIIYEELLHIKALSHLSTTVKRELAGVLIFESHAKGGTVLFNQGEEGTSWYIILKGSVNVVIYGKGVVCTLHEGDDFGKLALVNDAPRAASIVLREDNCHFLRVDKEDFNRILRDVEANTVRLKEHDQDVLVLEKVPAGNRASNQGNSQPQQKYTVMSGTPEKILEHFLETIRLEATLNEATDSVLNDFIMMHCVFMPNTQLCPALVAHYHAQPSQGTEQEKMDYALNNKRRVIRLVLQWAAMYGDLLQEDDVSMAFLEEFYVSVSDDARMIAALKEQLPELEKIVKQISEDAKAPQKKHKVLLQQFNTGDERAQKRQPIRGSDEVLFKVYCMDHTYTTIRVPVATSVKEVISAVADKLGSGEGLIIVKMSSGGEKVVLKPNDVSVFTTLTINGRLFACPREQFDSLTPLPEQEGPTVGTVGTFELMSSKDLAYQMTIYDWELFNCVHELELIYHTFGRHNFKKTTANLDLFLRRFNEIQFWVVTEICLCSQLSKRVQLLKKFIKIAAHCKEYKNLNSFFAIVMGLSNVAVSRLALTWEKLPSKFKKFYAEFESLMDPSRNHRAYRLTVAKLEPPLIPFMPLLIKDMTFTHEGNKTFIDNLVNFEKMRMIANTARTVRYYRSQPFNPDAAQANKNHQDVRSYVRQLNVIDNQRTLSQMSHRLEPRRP

Cc1cc(O)cc(C)c1NS(=O)(=O)c1ccc2ccccc2c1
inactive: Potency [1] | Potency [2] | Potency [3] | Potency [4]

Cc1ccc(C)c(Cn2c(CN(C)Cc3ccccc3)nc3c2c(=O)n(C)c(=O)n3C)c1
inactive: Potency [1] | Potency [2] | Potency [3] | Potency [4]

Cc1ccc(C)c(-c2ccc(=O)n(C(C)C(=O)Nc3ccccc3C(F)(F)F)n2)c1 (centres undefined)
inactive: Potency [1] | Potency [2] | outcome [3] inactive [at 12.7 µM] | Potency [4]

CCOC(=O)c1cc2c(ccn2C)n1CC(=O)N1CCN(c2cccc(C(F)(F)F)c2)CC1
inactive: Potency [1] | activation [2] 0% [at 17.1 µM, percent relative to cAMP agonist control] | Potency [3] | activity change, negative = inhibition [4] 12.9% [at 30.8 µM]

Cc1ccc(C(=O)OCC(=O)c2ccc(CC(=O)N3CCOCC3)s2)c(C)c1
inactive: Potency [1] | Potency [2] | Potency [3] | Potency [4]

COc1ccccc1[C@]1(C)ON(c2ccccc2C(F)(F)F)C1=O
inactive: Potency [1] | Potency [2] | Potency [3] | Potency [4]

COc1ccc(Cn2c(-c3ccc(C)cc3)nc3c(c(=O)c4ccccc4n3C)c2=O)cc1
inactive: Potency [1] | activation [2] -1.59% [at 17.1 µM, percent relative to cAMP agonist control] | Potency [3] | activity change, negative = inhibition [4] -16.2% [at 30.8 µM]

CC1CCCN(c2nc3ccccc3nc2C(C#N)S(=O)(=O)c2ccccc2)C1 (centres undefined)
inactive: Potency [1] | Potency [2] | Potency [3] | Potency [4]
active: Potency [5] 22.4 µM

C[C@H](CO)N1C[C@H](C)[C@H](CN(C)Cc2cccc(O)c2)OCc2ccccc2-c2c(n(C)c3ccccc23)C1=O
inactive: Potency [1] | activation [2] 8.26% [at 17.1 µM, percent relative to cAMP agonist control] | Potency [3] | activity change, negative = inhibition [4] -3.58% [at 30.8 µM]

CCc1nc2c(OCc3ccc(OC)cc3)cccn2c1N(C)C(=O)c1ccc(OC)cc1
inactive: Potency [1] | Potency [2] | Potency [3] | Potency [4]

CC1=C(C(=O)Nc2ccccc2)C(c2ccc[nH]2)n2ncnc2N1 (centres undefined)
inactive: Potency [1] | Potency [2] | Potency [3] | Potency [4]

Cc1ccc(C(=O)c2cn(Cc3cccc(F)c3)c3nc(C)ccc3c2=O)cc1
inactive: Potency [1] | Potency [2] | Potency [3] | Potency [4]

COc1ccc(OCc2nc3ccccc3n2C(C)c2ccccc2)cc1 (centres undefined)
inactive: Potency [1] | Potency [2] | Potency [3] | Potency [4]

Cc1ccc(Cn2ccnc2SCC(=O)Nc2ccc3c(c2)OCO3)cc1
inactive: Potency [1] | Potency [2] | Potency [3] | Potency [4]

COc1ccc(OCc2nc3ccccc3n2Cc2ccc(C(C)(C)C)cc2)cc1
inactive: Potency [1] | Potency [2] | Potency [3] | Potency [4]

COc1ccc(Oc2cn[nH]c2-c2ccc(OC)cc2O)cc1
inactive: Potency [1] | activation [2] 9.65% [at 17.1 µM, percent relative to cAMP agonist control] | Potency [3] | activity change, negative = inhibition [4] -4.7% [at 30.8 µM]

CC(C)Oc1cccc(C(=O)Nc2ccc3oc(-c4cccc(Cl)c4)nc3c2)c1
inactive: Potency [1] | Potency [2] | Potency [3] | Potency [4]

Cc1ccc(C(=O)Nc2cccc(-c3ccc(N4CCOCC4)nn3)c2)cc1C
inactive: Potency [1] | Potency [2] | Potency [3] | Potency [4]

COc1cc2c(cc1OC)C(c1cccs1)N(C(=O)C(C)C)CC2 (centres undefined)
inactive: Potency [1] | Potency [2] | Potency [3] | Potency [4]

Cc1ccc2[nH]cc(C(c3ccccc3)c3ccc(Cl)s3)c2c1 (centres undefined)
inactive: Potency [1] | Potency [2] | Potency [3] | Potency [4]

O=S(=O)(Nc1nc2ccc(Cl)cc2s1)c1cccs1
inactive: Potency [1] | activation [2] 0% [at 17.1 µM, percent relative to cAMP agonist control] | Potency [3] | activity change, negative = inhibition [4] -17.1% [at 30.8 µM]

COc1cc2c(cc1OC)C(c1ccc(Cl)cc1)N(c1ccc(C)c(F)c1)C(=O)C2 (centres undefined)
inactive: Potency [1] | Potency [2] | outcome [3] inactive [at 12.7 µM] | Potency [4]

N#Cc1c(NC(=O)CSc2ncnc3sccc23)oc(-c2ccco2)c1-c1ccco1
active: Potency [3] 84.9 µM
inactive: Potency [1] | Potency [2] | Potency [4]

O=C(CSc1ccc2ccccc2c1)Nc1ccc(S(=O)(=O)Nc2nccs2)cc1
inactive: Potency [1] | activation [2] 0.22% [at 17.1 µM, percent relative to cAMP agonist control] | Potency [3] | activity change, negative = inhibition [4] -0.461% [at 30.8 µM]

C=CCOC(=O)C1=C(C)NC(C)=C(C(=O)OCC=C)C1c1ccco1
inactive: Potency [1] | activation [2] 7.19% [at 17.1 µM, percent relative to cAMP agonist control] | Potency [3] | activity change, negative = inhibition [4] -5.56% [at 30.8 µM]

O=C1C(=O)c2ccc(-c3ccccc3)cc2-c2ccccc21
inactive: Potency [1] | Potency [2] | Potency [3] | Potency [4]

COc1ccc(CCn2c(=N)c(C(=O)NC3CCCCC3)cc3c(=O)n4ccccc4nc32)cc1
inactive: Potency [1] | Potency [2] | Potency [3] | Potency [4] | Potency [5]

O=C1CSC(c2cccc(Cl)c2Cl)N1c1ccccn1 (centres undefined)
inactive: Potency [1] | activation [2] 6.45% [at 17.1 µM, percent relative to cAMP agonist control] | Potency [3] | activity change, negative = inhibition [4] -6.53% [at 30.8 µM]

N#C/C(=C/c1cccn1-c1cccc(C(=O)O)c1)c1ccc(F)cc1
inactive: Potency [1] | activation [2] -0.882% [at 17.1 µM, percent relative to cAMP agonist control] | Potency [3] | activity change, negative = inhibition [4] -6.54% [at 30.8 µM] | activation [5] 2.77% [at 30.8 µM]

COc1ccc(S(=O)(=O)Nc2ccccc2SC)cc1C
active: Potency [3] 10.7 µM
inactive: Potency [1] | Potency [2] | Potency [4] | Potency [5]

O=C(COC(=O)c1ccc2c(c1)C(=O)N(Cc1ccncc1)C2=O)Nc1ccccc1[N+](=O)[O-]
inactive: Potency [1] | Potency [2] | Potency [3] | Potency [4] | Potency [5]

CCOc1ccc(C=NNc2ccc(S(=O)(=O)Nc3ccccc3C(=O)O)cc2[N+](=O)[O-])cc1
inactive: Potency [1] | activation [2] -0.564% [at 17.1 µM, percent relative to cAMP agonist control] | Potency [3] | activity change, negative = inhibition [4] 6.79% [at 30.8 µM] | activation [5] 21.3% [at 30.8 µM]

Oc1ccc(NCc2ccc(OCc3ccccc3Cl)cc2)cc1
inactive: Potency [1] | Potency [2] | Potency [3] | Potency [4]
active: Potency [5] 56.2 µM

NS(=O)(=O)c1ccc(NC(=O)c2cccc(N3C(=O)c4ccccc4C3=O)c2)cc1
inactive: Potency [1] | activation [2] 3.4% [at 17.1 µM, percent relative to cAMP agonist control] | Potency [3] | activity change, negative = inhibition [4] 2.18% [at 30.8 µM] | activation [5] 23.3% [at 30.8 µM]

CC(C)c1ccc(S(=O)(=O)Nc2ccc3c(c2)OCO3)cc1
inactive: Potency [1] | Potency [2] | Potency [3] | Potency [4] | Potency [5]

CCN(CC)C(=O)c1ccc2c(c1)N(Cc1ccc(C(F)(F)F)cc1)C(=O)c1ccccc1S2
inactive: Potency [1] | Potency [2] | outcome [3] inactive [at 12.7 µM] | Potency [4] | Potency [5]

CCCN1C(=O)c2ccccc2NC1c1ccc(Cl)c(Cl)c1 (centres undefined)
inactive: Potency [1] | activation [2] 5.07% [at 17.1 µM, percent relative to cAMP agonist control] | Potency [3] | activity change, negative = inhibition [4] -17% [at 30.8 µM] | activation [5] 12.5% [at 30.8 µM]

Fc1ccc(-c2nc3ccc(Br)cn3c2Cc2cccc(F)c2)cc1
inactive: Potency [1] | Potency [2] | Potency [3] | Potency [4] | Potency [5]

CCCc1nc2c(=O)n(C)c(=O)nc-2n(C)n1
inactive: Potency [1] | Potency [2] | Potency [3] | Potency [4] | Potency [5]

COc1cc(/C=C2/C(=O)NN(c3cccc(Cl)c3)C2=O)cc(OC)c1O
inactive: Potency [1] | activation [2] 11.7% [at 17.1 µM, percent relative to cAMP agonist control] | Potency [3] | activity change, negative = inhibition [4] -0.0912% [at 30.8 µM] | activation [5] 4.51% [at 30.8 µM]

CCCC(=O)Oc1c(S(=O)(=O)c2ccc(C)cc2)c(C)nn1C(C)(C)C
inactive: Potency [1] | activation [2] 12.6% [at 17.1 µM, percent relative to cAMP agonist control] | Potency [3] | activity change, negative = inhibition [4] -10.7% [at 30.8 µM] | activation [5] 5.13% [at 30.8 µM]

O=C(Nc1nc2ccccc2[nH]1)C1CCN(S(=O)(=O)c2cccs2)CC1
inactive: Potency [1] | Potency [2] | Potency [3] | Potency [4] | Potency [5]

CC(=O)NC(C)(c1ccccc1)c1nc(-c2cccc(C(F)(F)F)c2)cs1 (centres undefined)
inactive: Potency [1] | Potency [2] | Potency [3] | Potency [4] | Potency [5]

CCOC(=O)C1CCc2c(ccc3ccccc23)N1CCC#N (centres undefined)
inactive: Potency [1] | activation [2] 0.813% [at 17.1 µM, percent relative to cAMP agonist control] | Potency [3] | activity change, negative = inhibition [4] -15.2% [at 30.8 µM] | activation [5] 2.64% [at 30.8 µM]

O=C(CSc1nc(-c2ccc(F)cc2)nc2ccc(F)cc12)Nc1cccc(C(=O)O)c1
inactive: Potency [1] | Potency [2] | Potency [3] | Potency [4] | Potency [5]

O=C(O)C(Cc1c[nH]c2ccccc12)NS(=O)(=O)c1ccc(Cl)c(C(F)(F)F)c1 (centres undefined)
inactive: Potency [1] | activation [2] -2.68% [at 17.1 µM, percent relative to cAMP agonist control] | Potency [3] | activity change, negative = inhibition [4] -4.37% [at 30.8 µM] | activation [5] 21.8% [at 30.8 µM]

— PubChem BioAssay (NCATS)
